Source: PubChem
Compounds with a hit are over-represented: about 3.4% of the library has one in this group of screens.
SMARCA2 act – SMARCA2 function activation, primary screen; 1% of 370,000 active; activation, % at 9.1 µM; MG213 cells, MMTV-luciferase reporter, dexamethasone, overnight; in the data active = activation above about 7.8%;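 also: 0% = vehicle wells and 100% = reference activator wells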
NR2F2 inh – blocks human COUP-TFII nuclear receptor | P24468 | HEK293T NGFI-A luciferase reporter, luminescence | inhibition, % at 8.6 µM | 0.7% of 370,000 active;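 active = inhibition above a per-plate cutoff, mean inhibition of test wells between control levels plus 3 SD, cut at about 38% in these data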;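 also: cells cotransfected with COUP-TFII expression vector driving the NGFI-A reporter; 0% = median of COUP-TF2 test wells and 100% = reporter-only cells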
Target sequence (P24468 whole entry, looked up): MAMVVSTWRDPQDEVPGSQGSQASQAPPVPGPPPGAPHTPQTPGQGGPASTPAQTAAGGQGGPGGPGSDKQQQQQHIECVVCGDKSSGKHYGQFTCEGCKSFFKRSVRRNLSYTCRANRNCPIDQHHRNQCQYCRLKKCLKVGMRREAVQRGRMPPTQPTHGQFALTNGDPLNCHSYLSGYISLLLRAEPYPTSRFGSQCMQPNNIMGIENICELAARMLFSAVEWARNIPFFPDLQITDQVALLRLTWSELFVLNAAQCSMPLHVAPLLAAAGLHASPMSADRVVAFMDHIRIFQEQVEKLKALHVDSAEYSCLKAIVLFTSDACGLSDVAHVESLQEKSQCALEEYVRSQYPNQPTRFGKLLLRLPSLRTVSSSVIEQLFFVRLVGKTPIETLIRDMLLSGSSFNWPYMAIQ
Gli-Sufu antag – antagonists of Gli-Sufu signaling | Sufu-KO-LIGHT fibroblasts, Gli luciferase reporter luminescence | inhibition, % at 5 µM | 0.74% of 340,000 active;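 active = inhibition above about 55%, limit read from the data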;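 also: 0% = DMSO-treated cells and 100% = wells with medium but no cells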
Cardio protect – modulators protecting cardiomyocytes from myocardial damage; H9c2 cardiomyocytes, H2O2 injury protection, ATPLite, 2 h; protection from H2O2 cell death, % at 20 µM; 0.63% of 360,000 active; AID 588492;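 active = compounds giving at least 50% protection of heart cells from peroxide-induced death in the single-dose screen, raw or plate-pattern-corrected value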;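 also: 0% = DMSO wells with peroxide and 100% = DMSO wells without peroxide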
GalR3 antag – human GalR3 antagonism; HEK293 GalR3-CNG cAMP membrane potential fluorescence; galR3 body fused to GalR1 C-terminus; 0.44% of 360,000 active; inhibition, % at 3 µM;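 active = inhibition above the screen-wide average plus 3 SD, cut at about 13% in these data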;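 also: forskolin and galanin both at EC90 stimulate the cells; cAMP rise reported by CNG channel membrane potential dye signal; 0% = forskolin plus galanin with DMSO and 100% = forskolin alone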
GAA850 FXN act – increases GAA850 frataxin promoter reporter activity; AID 540364; activation, % at 6 µM; 0.56% of 360,000 active; HEK293 lucGAA850 FXN promoter luciferase reporter, 24 h; percent of 10 µM SAHA response;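 active = activation above the average of all compounds screened plus 3 SD, cutoff fixed separately per campaign, cut at about 7.5% in these data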;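 also: 0% = DMSO wells and 100% = 10 µM SAHA wells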
Gli-Sufu confirm – Gli-SUFU antagonism confirmation, single concentration; shares compounds with Gli-Sufu antag; Sufu-KO-LIGHT cells, Gli luciferase reporter, luminescence; inhibition, % at 5 µM; 40% of 2,500 active; AID 602428;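 active = mean inhibition at 5 µM reaching about 45%, limit read from the data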;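 also: plate controls were DMSO-treated cells for no effect and wells lacking cells for full effect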
Gli cytotox – cytotoxicity counter-screen for Gli-SUFU antagonists | 32% of 2,500 active | shares compounds with Gli-Sufu antag | cytotoxicity, % at 5 µM | Sufu-KO-LIGHT cells cytotoxicity, ATP luminescence;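 active = mean cytotoxicity at 5 µM above about 25%, limit read from the data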;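 also: cells exposed to compound overnight for roughly 16 to 18 hours; plate controls were DMSO wells with cells for no effect and medium without cells for full effect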
Wnt3a cs – counter-screen for Gli-SUFU antagonists: Wnt3a reporter inhibition. inhibition, % at 6.25 µM. Wnt-LIGHT cells, Wnt3a-driven luciferase reporter, luminescence. 20% of 2,500 active. shares compounds with Gli-Sufu antag;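 active = mean inhibition above about 25%, limit read from the data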
Starred values were filed as active, the others as inactive; / = no result given; ! = not confirmed by another sample.

SMILES	SMARCA2 act	NR2F2 inh	Gli-Sufu antag	Cardio protect	GalR3 antag	GAA850 FXN act	Gli-Sufu confirm	Gli cytotox	Wnt3a cs
CC1=C(C(=O)OCC(C)C)C(c2cccc(F)c2)N2C(=O)C(C)SC2=N1 (centres undefined)	-0.4	-4.7	65.3*	3.2	0.5	-0.9	10.9	-3.4	-12.1
Cc1ccc(NC(=S)N(CCCN2CCCC2)Cc2cccn2Cc2ccc(Cl)cc2)cc1C	5.9	-6.4	-10.2	-17.7	-2.6	-1.8	/	/	/
O=C(Oc1ccccc1N1C(=O)C2CC=CCC2C1=O)c1ccc(Br)cc1 (centres undefined)	-1.9	4.1	52.1	4.4	0.1	0.6	16.9	11.2	-16.3
Cc1ccc(OCc2nnc(SCC(=O)Nc3ccc(S(N)(=O)=O)cc3)n2-c2ccc(Cl)cc2)cc1	-4.6	0.1	/	/	/	/	/	/	/
Cn1cc(-c2csc(C(O)(c3ccccc3)C(F)(F)F)n2)cn1 (centres undefined)	0.6	-9.5	/	1.3	-2.1	1.4	/	/	/
CC(C)CCNC(=O)C1COC(O)(C(Cc2ccccc2)NC(=O)[C@@H](NC(=O)OCc2ccccc2)C(C)C)CN1 (some centres undefined)	/	16.1	/	/	/	/	/	/	/
COc1ccc(OCCN2CCN(S(=O)(=O)c3ccccc3C#N)CC2)cc1	-2.9	14.8	3.7	1.5	-0.8	-1.5	/	/	/
O=C(c1ccc(=O)[nH]n1)N1CCN(S(=O)(=O)c2ccc3ccccc3c2)CC1	-4.2	-15.4	63.5*	-2.5	2.8	2.8	13.6	1.2	-8.1
CCC1(O)C(=O)OCc2c1cc1n(c2=O)Cc2cc3c(N)cccc3nc2-1 (centres undefined)	-8.8	21.6	84.4*	4.8	-6.0	-14.2	62.8*	48.9*	-83.4
CCOC(=O)CSc1nnc(CSc2nc3sc4c(c3c(=O)[nH]2)CCC4)n1-c1ccccc1	-2.8	16.1	4.3	47.4	-2.0	-0.5	/	/	/
Cn1c(O)c(N=NC(=O)CNC(=O)c2cccnc2)c2ccccc21	-3.4	2.6	51.1	3.5	2.6	-1.6	25.2	0.5	3.9
COc1cccc(/C=N\NC(=O)c2ccc(Cn3cc(Br)c([N+](=O)[O-])n3)o2)c1O	-4.5	-2.7	55.9*	16.9	-5.8	-7.8	50.0*	13.3	47.1*
CN1CCc2nc(NC(=O)c3cccc(OC(F)F)c3)sc2C1	-1.7	-18.7	68.5*	-17.6	-2.4	6.2	10.2	11.2	-101.4
C=Cc1ccc(Cn2c(=O)n(C)c(=O)c3sccc32)cc1	-3.2	6.5	53.8	-15.7	-10.5	-1.4	34.7	16.4	4.2
Cc1c(C(=O)N2c3ccccc3Sc3ccccc32)cccc1[N+](=O)[O-]	-1.9	2.5	96.1*	-1.6	-3.0	2.8	35.9	8.3	-20.2
O=C(Cn1cc([N+](=O)[O-])cn1)N1CCN(Cc2ccc3c(c2)OCO3)CC1	-3.5	-8.3	-14.2	-1.2	-8.2	0.5	/	/	/
COc1ccc2nc3cc(Cl)ccc3c(C#N)c2c1	5.7	1.6	-8.8	-4.9	-0.1	2.3	/	/	/
CC1CCN(C(=O)c2ccc3c(c2)OCO3)CC1	-1.6	-8.3	0.6	2.4	-1.2	1.2	/	/	/
CCCN1CCC(=O)N([C@H](CSc2ccc(OC)cc2)Cc2ccccc2)CC1	0.9	9.3	52.5	-5.5	-2.4	-2.4	48.4*	18.1	10.2
O=C(Oc1oc(-c2ccco2)nc1C=Nc1ccccc1)c1ccoc1	1.1	-22.4	-0.9	-8.4	-1.4	1.5	/	/	/
Cc1ccccc1NC(=O)Cc1c[nH]c2ccccc12	1.1	29.4	55.2*	4.1	-11.0	4.2	18.4	18.0	-36.6
